This passage reports Potency and outcome results from PubChem BioAssay (NCATS).

Experiment [1] concerns the target Calcium and integrin-binding protein 1 (Homo sapiens) (UniProt Q99828). As to the kind of experiment: Primary qHTS for Identification of Calcium Integrin Binding Protein 1 (CIB1) Competitor (AID 1508620).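 Also: GST tagged CIB1 binding a fluorescein labelled alphaIIb integrin peptide tracer; top concentration of the series differs between compounds.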 The method in brief: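 Fluorescence polarization competition: CIB1-GST (1 uM final) preincubated with compound 15 min at room temperature, then FITC-labeled alphaIIb peptide (100 nM final) added for another 15 min. Polarization read at Ex 480/Em 540.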

Experiment [2] is described as follows: A High-Content qHTS Against Drug Library for the Identification of Small Molecules that Inhibit DYT1 Early Onset Primary Dystonia-Associated Cell Pathology (AID 1645839; calls by dose curve; also: series mostly up to about 46 µM). In outline:
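Readout: %pathology, the punctate EGFP-TorsinA distribution from imaging, as the primary channel and cell count as the toxicity counterscreen. HEK293 Flp-In cells expressing delE TorsinA were induced with tetracycline and treated with compound for 48 h.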

Experiment [3] concerns the target Cytochrome P450 2D6 (Homo sapiens) (UniProt P10635). As to the kind of experiment: Cytochrome P450 family 2 subfamily D member 6 (CYP2D6) small molecule antagonists: luciferase biochemical (cell-free) qHTS assay (AID 1645840; active = well fitted curve in the direction sought with a large enough effect in the repeat runs; an effect the other way counts as inactive or inconclusive; also: nearly all actives have a fitted effect of over 55% in size; also: potency is read from the fitted curve at half-maximal effect). The method in brief:
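P450-Glo luminescent screen: recombinant CYP2D6 enzyme–proluciferin substrate mix preincubated with compound 10 min at room temperature, then NADPH regeneration added for 1 h at room temperature. Detection reagent added for 20 min; luciferin light read as relative luminescence units.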

In experiment [4] the target is Cytochrome P450 2C9 (Homo sapiens) (UniProt P11712). The experiment can be described thus: Cytochrome P450 family 2 subfamily C member 9 (CYP2C9) small molecule antagonists: luciferase biochemical (cell-free) qHTS assay (AID 1645842; active = well fitted curve in the direction sought with a large enough effect in the repeat runs; an effect the other way counts as inactive or inconclusive; also: nearly all actives have a fitted effect of over 55% in size; also: potency is read from the fitted curve at half-maximal effect). In outline:
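Luminescence, after 20 min with luciferin detection reagent, reflected CYP2C9 turnover during a 1 h NADPH-driven reaction at 37C. Enzyme-substrate mix contained 0.4% bovine serum albumin and was preincubated with compound 10 min at room temperature.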

A short description of experiment [5]: Primary qHTS for small molecule stabilizers of the endoplasmic reticulum resident proteome: Secreted ER Calcium Modulated Protein (SERCaMP) assay (AID 1508630). Also: potency is read from the fitted curve at half-maximal effect. The method in brief:
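GLuc-SERCaMP-expressing SH-SY5Y cells, pretreated 16 h with compound, are challenged with thapsigargin to empty ER calcium stores; after 4 h, coelenterazine is added directly to the medium and luminescence is imaged.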
A general note: qHTS replaces the single test concentration by a dilution series.

Experiment [6] is described as follows: Counterscreen qHTS for small molecule stabilizers of the endoplasmic reticulum resident proteome: GLuc-NoTag assay (AID 1508627). Also: potency is read from the fitted curve at half-maximal effect. The method in brief: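 SH-SY5Y cells stably expressing constitutively secreted GLuc (no SERCaMP tag) were pre-incubated 5 h, treated with compound for 19 h, then 100 nM thapsigargin for 4 h at 37C; medium GLuc read by coelenterazine luminescence.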

A short description of experiment [7]: Confirmatory qHTS for small molecule stabilizers of the endoplasmic reticulum resident proteome: Secreted ER Calcium Modulated Protein (SERCaMP) assay (AID 1508628). Also: nearly all actives have a fitted effect of over 40% in size. Also: potency is read from the fitted curve at half-maximal effect. In outline:
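We seeded SH-SY5Y-GLuc-SERCaMP cells, added compounds (three concentrations in the primary run, eleven up to 76.6 uM in confirmation), incubated 16 h, depleted ER calcium with thapsigargin, and read luciferase 4 h later.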

Experiment [8] is described as follows: Cell Viability qHTS for small molecule stabilizers of the endoplasmic reticulum resident proteome (AID 1508629).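 Also: potency is read from the fitted curve at half-maximal effect; compound exposure about 46 h in total before the viability read.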 The note with it: cell viability counter-screen, 100 nM thapsigargin for final 4 h.
Experiment [9] addresses Cytochrome P450 3A4 (Homo sapiens) (UniProt P08684). The experiment can be described thus: Cytochrome P450 family 3 subfamily A member 4 (CYP3A4) small molecule antagonists: luciferase qHTS assay (AID 1645841; active = well fitted curve in the direction sought with a large enough effect in the repeat runs; an effect the other way counts as inactive or inconclusive; also: nearly all actives have a fitted effect of over 45% in size). In outline:
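P450-Glo CYP3A4 enzyme with proluciferin substrate was preincubated with DMSO-dissolved compounds for 10 min at room temperature. NADPH regeneration solution started a 1 h reaction. Detection reagent stopped it, and luminescence was read after 20 min.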

Where “and” joins values, the source holds several entries; their conditions need not be identical. Equal entries are not always repeated. Inconclusive results are not listed. Calls of active or inactive are those of the source. Unless noted, calls follow the shape of the dose curve; as a rule, active = well fitted curve in the direction sought with a large enough effect; inconclusive = small, poorly fitted or top-dose-only effect, or another doubt; inactive = no such curve, though single readings can be large; an effect the other way counts as inactive or inconclusive.

Chain of Calcium and integrin-binding protein 1 (Homo sapiens) (Q99828 whole entry, looked up): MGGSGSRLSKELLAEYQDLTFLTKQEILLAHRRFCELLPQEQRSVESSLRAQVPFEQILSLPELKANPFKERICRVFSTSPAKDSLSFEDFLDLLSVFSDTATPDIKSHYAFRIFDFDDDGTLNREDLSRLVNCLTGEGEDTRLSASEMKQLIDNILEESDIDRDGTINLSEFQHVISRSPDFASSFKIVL
Chain of Cytochrome P450 2C9 (Homo sapiens) (P11712 whole entry, looked up): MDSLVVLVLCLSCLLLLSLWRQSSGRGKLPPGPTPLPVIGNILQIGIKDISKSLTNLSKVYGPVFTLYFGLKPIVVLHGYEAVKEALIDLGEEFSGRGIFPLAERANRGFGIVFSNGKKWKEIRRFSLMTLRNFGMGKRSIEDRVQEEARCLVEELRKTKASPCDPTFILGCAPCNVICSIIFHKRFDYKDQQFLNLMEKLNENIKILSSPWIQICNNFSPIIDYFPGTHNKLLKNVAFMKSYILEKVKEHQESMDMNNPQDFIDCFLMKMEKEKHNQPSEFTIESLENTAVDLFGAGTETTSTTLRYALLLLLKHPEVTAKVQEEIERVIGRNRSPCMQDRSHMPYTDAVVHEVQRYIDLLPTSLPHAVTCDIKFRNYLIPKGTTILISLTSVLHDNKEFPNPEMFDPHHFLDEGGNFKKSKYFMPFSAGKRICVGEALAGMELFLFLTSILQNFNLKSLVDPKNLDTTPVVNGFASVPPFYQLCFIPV
Chain of Cytochrome P450 2D6 (Homo sapiens) (P10635 whole entry, looked up): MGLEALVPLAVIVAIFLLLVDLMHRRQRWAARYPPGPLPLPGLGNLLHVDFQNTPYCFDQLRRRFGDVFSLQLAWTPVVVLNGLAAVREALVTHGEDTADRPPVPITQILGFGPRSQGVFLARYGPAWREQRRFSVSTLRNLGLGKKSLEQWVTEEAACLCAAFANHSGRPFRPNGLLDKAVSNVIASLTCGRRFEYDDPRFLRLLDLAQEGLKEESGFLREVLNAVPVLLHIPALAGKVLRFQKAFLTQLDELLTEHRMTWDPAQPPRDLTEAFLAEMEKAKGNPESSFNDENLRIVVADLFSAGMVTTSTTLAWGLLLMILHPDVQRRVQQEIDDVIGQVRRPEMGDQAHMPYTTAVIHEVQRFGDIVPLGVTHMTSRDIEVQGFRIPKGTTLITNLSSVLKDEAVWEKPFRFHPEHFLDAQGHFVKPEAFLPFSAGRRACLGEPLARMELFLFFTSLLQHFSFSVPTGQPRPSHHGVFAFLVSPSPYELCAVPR
Chain of Cytochrome P450 3A4 (Homo sapiens) (P08684 whole entry, looked up): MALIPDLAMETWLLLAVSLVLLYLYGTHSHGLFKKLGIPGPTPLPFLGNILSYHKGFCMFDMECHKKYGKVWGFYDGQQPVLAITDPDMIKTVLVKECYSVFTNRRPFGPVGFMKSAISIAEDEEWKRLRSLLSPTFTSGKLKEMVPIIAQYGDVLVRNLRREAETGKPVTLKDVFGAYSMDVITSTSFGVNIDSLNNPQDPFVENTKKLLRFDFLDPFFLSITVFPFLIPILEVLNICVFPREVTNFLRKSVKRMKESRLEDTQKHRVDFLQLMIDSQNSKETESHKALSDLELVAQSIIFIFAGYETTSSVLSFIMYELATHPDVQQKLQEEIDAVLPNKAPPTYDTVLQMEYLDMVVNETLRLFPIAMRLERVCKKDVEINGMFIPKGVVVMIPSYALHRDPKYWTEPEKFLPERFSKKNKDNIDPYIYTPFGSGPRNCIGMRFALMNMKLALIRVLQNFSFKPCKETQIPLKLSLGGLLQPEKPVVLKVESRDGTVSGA

Take `COc1ccc2cccc(CCNC(C)=O)c2c1`: the Potency result in [1] and in [2] was “inactive” each time.

`CCN(CC)C(=O)c1ccc(O)c(OC)c1`: the Potency result in experiment [1], in [2], in experiment [3] and in experiment [4] was “inactive” each time.

For the compound `Cc1cccc(Nc2nc(-c3ccncc3)cs2)c1`, the Potency result in experiment [1] was “inactive”. Moreover, the Potency is 0.849 µM (active) in experiment [3] and 0.268 µM (active) in experiment [4].

As to `Cc1cnc(C(=O)O)c[n+]1[O-]`, the Potency result in experiment [1], in [3] and in [4] was “inactive” throughout.

For `CC(C)(C)Cn1c(N)nc2ccc(-c3[nH]c(C(C)(C)C)nc3-c3ccc(F)cc3)nc21`, the Potency result in experiment [1] was “inactive”. Also, the values for the Potency in experiment [3] and in experiment [4] were 15.1 µM (active) and 5.35 µM (active), respectively.

As to `CC(C)NCC(O)COc1cccc2[nH]ccc12` (stereo not given), the Potency result in experiment [1] and in [2] was “inactive” in each case.

For `CC1CCC(C(=O)N(c2cc(C#CC(C)(C)C)sc2C(=O)O)C2CCC(O)CC2)CC1` (stereo not given), the Potency entry in [1], in experiment [5] and in experiment [4] was “inactive” each time.

As to `Cc1ccc(C(C)(O)c2nc3ccccc3s2)c(C)c1` (stereo not given), the Potency result in experiment [1] and in [5] was “inactive” throughout. For the same compound, the Potency in [4] was 3.01 µM (active).

For `O=C(Nc1cccc(Br)c1)c1cccc(S(=O)(=O)N2CCCCCC2)c1`, in experiment [1], the Potency entry is “inactive”. Also, in [4], the Potency is 6.01 µM (active).

Regarding `COc1ccc2cc(-c3nc(-c4ccc(S(C)=O)cc4)[nH]c3-c3ccncc3)ccc2c1` (stereo not given), the Potency result in [1] was “inactive”. Moreover, the Potency in experiment [3] and in [4] was 3.38 µM (active) in each case.

On to `CCN(CC)CCOC(=O)c1ccc(N)cc1`, for which the Potency entry in experiment [6], in experiment [7], in experiment [5], in experiment [2] and in experiment [4] was “inactive” throughout.

For the compound `COc1ccc(C2CC(c3ccccc3)=NN2c2ccc(S(N)(=O)=O)cc2)cc1` (stereo not given), the Potency entry in experiment [1] is “inactive”. In addition, the Potency in experiment [4] was 6.74 µM (active).

`OC[C@@H](O)[C@H](O)[C@H](O)[C@@H](O)CO`: the Potency result in experiment [1], in [2], in [3] and in experiment [4] was “inactive” in each case.

`O=C1c2ccccc2-[n+]2ccc3c([nH]c4ccccc43)c21`: the Potency in experiment [6] is 2 µM (active); in experiment [7], 20 µM (active); in experiment [8], 1 µM (active); in [5] it was 10.6 µM (active).

Consider `CN(C[C@@H]1COCCO1)S(=O)(=O)Nc1ccc2ccc3ncc(-c4cnn(C)c4)cc3c(=O)c2c1`, for which the Potency entry in experiment [1] is “inactive”. Besides, the Potency in experiment [4] is 0.477 µM (active).

With `NCCS`, the Potency entry in experiment [1], in [2], in experiment [3] and in experiment [4] was “inactive” in each case.

With `CCn1cc(C(=O)O)c(=O)c2ccc(C)nc21`, the Potency entry in [1], in [2] and in experiment [3] was “inactive” each time.

`CC(=O)O[C@]1(C(C)=O)CC[C@H]2[C@@H]3C=C(Cl)C4=CC(=O)[C@@H]5C[C@@H]5[C@]4(C)[C@H]3CC[C@@]21C`: the Potency result in experiment [1], in experiment [2] and in experiment [3] was “inactive” each time. In experiment [4], the Potency was 9.77 µM (active).

With `Cn1c(N2CCCCS2(=O)=O)nc(C(=O)NCc2ccc(F)cc2)c(O)c1=O`, the Potency entry in experiment [1], in [3] and in experiment [4] was “inactive” throughout.

Consider `C[C@@H]1CCN(C(=O)CC#N)C[C@H]1N(C)c1ncnc2[nH]ccc12`, for which the Potency result in experiment [1] and in experiment [4] was “inactive” throughout.

Regarding `O=C1NCC2(CCN(CCc3ccccc3)CC2)O1`, the Potency entry in experiment [1], in experiment [2] and in [4] was “inactive” each time. The compound was classed as inactive in experiment [9].

As to `CON=C(C(=O)N[C@@H]1C(=O)N2C(C(=O)OCOC(=O)C(C)(C)C)=C(C=Cc3scnc3C)CS[C@H]12)c1csc(N)n1`, the Potency entry in experiment [1] and in experiment [5] was “inactive” each time. The Potency in experiment [4] was 12 µM (active).

Regarding `COc1cc2c(cc1OC)CN(CCc1ccc(NC(=O)c3cc(OC)c(OC)cc3NC(=O)c3cnc4ccccc4c3)cc1)CC2`, the Potency result in [1], in experiment [5] and in experiment [4] was “inactive” each time.

Turning to `COc1ccc2c(Oc3ccc(NC(=O)c4c(C)n(CC(C)(C)O)n(-c5ccccc5)c4=O)cc3F)ccnc2c1`, the Potency entry in experiment [1] and in experiment [3] was “inactive” each time. In [4], the Potency was 23.9 µM (active).

Regarding `O=C(CCN1CCN(C(=O)OCc2cc(Cl)cc(Cl)c2)CC1)c1ccc2[nH]c(=O)oc2c1`, the Potency entry in experiment [1] and in experiment [5] was “inactive” in each case. Moreover, the Potency in [4] is 7.56 µM (active).

Take `COC[C@@H](c1ccc(C(F)(F)F)cc1)N1CCN(C2(C)CCN(C(=O)c3c(C)ncnc3C)CC2)C[C@H]1C`: the Potency result in experiment [1], in experiment [5] and in experiment [4] was “inactive” throughout.

As to `COC(=O)[C@@H]1[C@H]2C[C@H]3c4[nH]c5ccccc5c4CCN3C[C@@H]2CC[C@@H]1O`, the Potency result in [5] is “inactive”.

Consider `CCc1ccc(OCc2ccccc2C(=O)Nc2ccc3nc(C)cc(N)c3c2)cc1`, for which the Potency entry in experiment [1] was “inactive”. For the same compound, the values for the Potency in experiment [3] and in [4] were 0.213 µM (active) and 26.8 µM (active), respectively.

On to `Cc1cccc(C)c1OCC(C)N` (stereo not given), for which the Potency entry in [5], in experiment [2] and in [4] was “inactive” in each case. Besides, in experiment [3], the Potency was 13.8 µM (active) and 21.3 µM (active).

`CN(C)Cc1cccc(N=C(c2ccccc2)c2c(O)[nH]c3cc(C(=O)N(C)C)ccc23)c1`: the Potency result in experiment [5] is “inactive”.

For `Cc1cc(OCCCc2c(C(=O)O)n(Cc3cccnc3)c3c(-c4c(COc5ccc(N6CCN([S+](C)(=O)[O-])CC6)cc5)nn(C)c4C)cccc23)cc(C)c1Cl`, in [5], the Potency entry was “inactive”.

For `CC(C)(Cc1ccc2ccccc2c1)NC[C@@H](O)COc1cccc(Cl)c1C#N`, the Potency was 0.379 µM (active) in experiment [3] and 2.68 µM (active) in experiment [4].

Regarding `O=C(O)Cc1cccc2ccccc12`, the Potency entry in experiment [2], in [3] and in experiment [4] was “inactive” each time.

On to `O=C(NCCN1CCOCC1)c1ccc(Cl)cc1`, for which the Potency result in [5], in experiment [2] and in [4] was “inactive” throughout. For the same compound, the Potency in experiment [3] was 9.77 µM (active).

Turning to `O=c1cc(N2CCOCC2)oc2c(-c3cccc4c3sc3ccccc34)cccc12`, the Potency result in experiment [5] was “inactive”.

For the compound `COc1cccc(-c2cc(=O)c3ccccc3o2)c1N`, the Potency result in [5] was “inactive”.

In the case of `N#C[C@H]1C[C@H]2C[C@@H]2N1C(=O)[C@@H](N)C12CC3CC(CC(O)(C3)C1)C2`, the Potency entry in experiment [5], in experiment [2], in [3] and in experiment [4] was “inactive” in each case.

Consider `COc1cc(NC(=O)c2ccc(-c3ccc(Cl)cc3)o2)cc(OC)c1`, for which the Potency result in experiment [5] was “inactive”. In addition, the Potency in experiment [4] was 8.49 µM (active).

On to `Cc1ccc([C@@H]2O[C@H](CO)[C@@H](O)[C@H](O)[C@@H]2O)cc1Cc1ccc(-c2ccc(F)cc2)s1`, for which the Potency result in experiment [5] was “inactive”. Also, the Potency in [3] was 23.9 µM (active); in experiment [4], 12 µM (active).
